# Tested on: KIT
# Settings: concentration: 1 μM, replicates: in singlicate; n = 1
# 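Further: KINOMEscan kinase panel screen.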
row,SMILES,%Inh [%]
1,COc1ccc(Nc2nccc(N3CCC(NC(=O)Nc4cccc(OC)c4)C3)n2)cc1 (stereo not shown) [GSK1379742],49
2,Cc1ccc(C)c(NC(=O)NC2CCN(c3ccnc(Nc4ccc(F)cc4)n3)C2)c1 (stereo not shown) [GSK1379720],14
3,c1ccc(-c2n[nH]cc2Nc2ccnc3ccccc23)nc1 [GW694077],33
4,COc1cc(Nc2nccc(N3CCC(NC(=O)Nc4cccc(C(C)=O)c4)C3)n2)cc(OC)c1OC (stereo not shown) [GSK1379753],86
5,O=C(Nc1cccc(-c2nn3ncccc3c2-c2ccnc(Nc3ccccc3)n2)c1)c1c(F)cccc1F [GSK198271],100
6,c1ccc(-c2cnc3nccnn23)cc1 [AH20685],5
7,Cl.c1ccc(-c2ccc3c(Nc4ccc5[nH]ncc5c4)ccnc3c2)nc1 [GW440137],94.4
8,Fc1ccc(-c2ncn(C3CCNCC3)c2-c2ccnc(Oc3ccc(-c4ccccc4)cc3)n2)cc1 [SB-245391],17
9,Clc1ccc(-c2nn3ncccc3c2-c2ccnc(Nc3ccc4c(c3)OCCO4)n2)cc1 [GW829116],99.9
10,Cc1ccc(F)c(C(=O)Nc2cccc(-c3nn4ccccc4c3-c3ccnc(Nc4cccc(F)c4)n3)c2)c1F [GSK361061],99.4
11,CNC(=O)c1ccccc1Nc1nc(Nc2ccc(N3CCOCC3)cc2)ncc1Cl.Cl [GSK1576028],92.4
12,Cc1cccc(Nc2nc(N[C@H]3CCNC3)ncc2C(N)=O)c1.Cl [GSK2197149],94.9
13,CCn1c(-c2nonc2N)nc2c(C#CC(C)(C)O)nc(OC[C@H](N)c3ccccc3)cc21 [GSK943949],0
14,COc1cc(Nc2ncc3c(C)nc(-c4cc5ccccc5[nH]4)n3n2)cc(OC)c1OC [GW869516],72
15,Cl.NC(=O)c1cccc(Nc2nccc(Nc3ccc(Oc4c(Cl)cccc4Cl)c(Cl)c3)n2)c1 [GW659009],17
16,Cl.c1ccc(-c2ccc3c(Nc4ccc5[nH]ccc5c4)ccnc3c2)nc1 [GW440138],100
17,CN1CCN(CCCNc2nccc(-c3c(-c4ccc(F)cc4)nn4cc(C(F)(F)F)ccc34)n2)CC1 [GW621581],7
18,O=C(Nc1n[nH]c2cc(-c3ccoc3)ccc12)C1CC1 [SB-738481],77
19,COc1cccc(C2=C(Nc3ccc(Cl)c(C(=O)O)c3)C(=O)NC2=O)c1 [SB-390769],6

row,SMILES,%Inh [%]
1,COc1cccc(-c2ccc3c(NC(=O)C4CC4)n[nH]c3n2)c1 [SB-710903],15
2,COc1cccc(NC(=O)NC2CCN(c3ccnc(Nc4cc(OC)c(OC)c(OC)c4)n3)C2)c1 (stereo not shown) [GSK1379763],98.5
3,CN(C)S(=O)(=O)c1cc(-c2ccc3nccc(-c4cccc(S(N)(=O)=O)c4)c3c2)cnc1N [GSK1669921],21
4,Cn1cc(-c2ccc3c(c2)CCN3C(=O)Cc2cccc(F)c2)c2c(N)ncnc21 [GSK2603358],100
5,COc1ccc(CNC(=O)NC2CCN(c3ccnc(Nc4ccc(F)cc4)n3)CC2)cc1 [GSK1379788],19
6,O=C(Nc1cccc(-c2nn3ccccc3c2-c2ccnc(Nc3cccc(F)c3)n2)c1)c1c(F)ccc(F)c1Cl [GSK357952],98.2
7,Cl.Cl.NCC(NCc1ccc(-c2ccnc3[nH]ccc23)s1)c1ccccc1 (stereo not shown) [GSK1321565],25
8,CCc1ccc(-c2ccc3c(c2)-c2c(cnn2C)S(=O)(=O)N3C)cc1,2
9,O=C(O)C(F)(F)F.O=C(O)C(F)(F)F.O=c1[nH]ccc2nc(N[C@@H]3CCCNC3)nc(Nc3ccc(S(=O)(=O)N4CCOCC4)cc3)c12 [GSK2177277],99.8
10,Cc1occc1-c1ncc(OC[C@@H](N)Cc2c[nH]c3ccccc23)cc1-c1ccc2[nH]nc(C)c2c1.O=C(O)C(F)(F)F [GSK682037],21
11,COCCOCCOc1cc2ncc3c4ccc(C#N)cc4[nH]c3c2cc1OC,73
12,CN(C)Cc1ccc(-c2ccc3c(Nc4ccc(Oc5ccccn5)cc4)ccnc3c2)o1 [GW567148],92.8
13,Cc1ccc(C(=O)N2CC[C@@H](O)C2)cc1-n1c(C)cc(OCc2ccc(F)cc2F)c(Br)c1=O,87
14,Cn1cc(-c2[nH]c3cc(NC(=O)[C@H](N)C4CCCCC4)cc4c3c2C=NNC4=O)cn1,99.9
15,COc1cc(Nc2nccc(-c3c(-c4cccc(NC(=O)c5c(F)cccc5F)c4)nn4ncccc34)n2)cc(OC)c1OC [GSK327238],100
16,CC(=O)Nc1nc2cnc(Nc3cc(NC(=O)c4cccc(C5(C#N)CC5)c4Cl)ccc3C)nc2s1,99.8
17,Cc1ccc(C(=O)Nc2ccc(Nc3ccnc4cc(-c5nccs5)ccc34)cc2O)cc1.Cl [GW494702],73
18,Nc1ncc(-c2cccnc2)c2scc(-c3ccc4c(c3)CCN4C(=O)Cc3ccccc3)c12 [GSK683281],98.5
